Most compounds without a hit are left out; they make up all but 2.3% or so of the library.
PAD4 FP inh: PAD4 (human) enzyme inhibition; Q9UM07; recombinant PAD4, RCA probe fluorescence polarization; inhibition, % at 6.36 µM; 330,000 tested, 0.41% active;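 active = percent inhibition above a cutoff equal to the mean of all tested compounds plus 3 SD, cut at about 15% in these data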;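 also: 0% = PAD4 with RCA probe and DMSO and 100% = probe without PAD4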
Target sequence (Q9UM07 whole entry, looked up): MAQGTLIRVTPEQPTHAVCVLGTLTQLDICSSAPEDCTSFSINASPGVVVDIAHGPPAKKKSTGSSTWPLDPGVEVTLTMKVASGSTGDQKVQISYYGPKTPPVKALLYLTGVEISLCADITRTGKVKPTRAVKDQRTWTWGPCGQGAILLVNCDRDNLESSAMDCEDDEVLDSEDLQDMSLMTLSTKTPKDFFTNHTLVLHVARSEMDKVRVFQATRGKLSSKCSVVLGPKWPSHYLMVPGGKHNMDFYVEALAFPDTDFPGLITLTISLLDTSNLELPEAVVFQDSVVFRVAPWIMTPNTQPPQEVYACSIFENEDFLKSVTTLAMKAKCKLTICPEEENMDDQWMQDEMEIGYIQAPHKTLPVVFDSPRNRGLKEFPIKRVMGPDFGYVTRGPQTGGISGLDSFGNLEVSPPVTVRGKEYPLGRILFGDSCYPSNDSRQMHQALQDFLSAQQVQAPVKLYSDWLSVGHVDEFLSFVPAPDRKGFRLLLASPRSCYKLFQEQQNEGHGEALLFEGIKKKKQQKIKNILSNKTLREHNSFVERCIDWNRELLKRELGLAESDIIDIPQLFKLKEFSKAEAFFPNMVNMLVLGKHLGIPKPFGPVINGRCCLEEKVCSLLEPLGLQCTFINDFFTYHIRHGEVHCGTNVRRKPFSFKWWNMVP
Fam108B counter: Fam108B inhibition, counter-screen for RBBP9 inhibitors; inhibition, % at 9.51 µM; AID 1947; 300,000 tested, 0.33% active; recombinant Fam108B, FP-Rh probe fluorescence polarization;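 active = inhibition above the screen mean inhibition plus 3 SD, computed separately per campaign, cut at about 18% in these data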;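 also: inhibitors lower polarization as less probe binds the enzyme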
pPAFAH FP inh: pPAFAH (human) enzyme inhibition | inhibition, % at 3.39 µM | recombinant pPAFAH, FP-rhodamine probe fluorescence polarization | Q13093 | 330,000 tested, 1.5% active;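 active = inhibition above the mean inhibition across the screen plus 3 SD, cut at about 25% in these data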;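 also: inhibitors block binding of the rhodamine activity-based probe so polarization drops; 0% = enzyme with DMSO and 100% = wells lacking pPAFAH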
PME-1 inh: PME-1 (human) inhibition | AID 2130 | 320,000 tested, 0.53% active | inhibition, % at 5.9 µM | Q9Y570 | recombinant PME-1, FP-Rh probe fluorescence polarization;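 active = inhibition above the campaign mean of all compounds plus 3 SD, cut at about 26% in these data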;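 also: competitive labeling of PME-1 active site by serine hydrolase directed probe; 0% = PME-1 with DMSO and 100% = wells lacking PME-1 enzyme; inhibitors block probe labeling so polarization falls and inhibition rises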
GSTO1 inh: GSTO1 inhibition, counter-screen for RBBP9 inhibitors; 300,000 tested, 1.1% active; inhibition, % at 5.96 µM; recombinant GSTO1, activity-based probe fluorescence polarization;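 active = inhibition above the campaign mean inhibition plus 3 SD, cut at about 35% in these data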;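 also: 0% = GSTO1-1 with DMSO and 100% = wells lacking GSTO1-1 enzyme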
* marks the source's active call; other numbers are inactive results; / = not tested or not shown.

SMILES	PAD4 FP inh	Fam108B counter	pPAFAH FP inh	PME-1 inh	GSTO1 inh
Cc1ccn2c(=O)nc(SCC(=O)N3CCC(C)CC3)nc2c1	0.6	-1.9	25.6*	3.6	8.4
CCOC(=O)C1=C(C)NC2=C(C(=O)c3ccccc32)C1c1ccc(O)cc1 (centres undefined)	0.9	7.2	32.2*	13.3	4.0
Cc1nnc2ccc(-c3ccc(NC(=O)Cc4cccs4)cc3)nn12	-2.4	0.8	27.4*	-2.9	1.4
CCCc1cc(=O)[nH]c(SCc2ccc(F)cc2)n1	-1.1	-1.3	30.6*	-6.9	11.8
C=CCOc1c(Br)cc(/C=N/Nc2ccc(C(=O)O)cc2)cc1OCC	6.3	17.1	29.6*	48.1*	11.0
Cc1c(CCC(=O)O)c(=O)oc2cc(OCc3ccccc3Br)ccc12	-3.9	-4.2	33.1*	-7.6	-2.2
C[C@]12CC[C@@H]3c4cc(O)c(O)cc4CC[C@H]3[C@@H]1CC[C@@H]2O	-0.8	-0.9	-2.4	-4.3	42.4*
CC(=O)N1CCCc2cc(S(=O)(=O)N3CCCC(C(=O)Nc4cccc(C)c4)C3)ccc21 (centres undefined)	2.3	-0.7	33.1*	-9.0	6.4
CCOc1ccc(S(=O)(=O)N2CCC(C(=O)NCc3ccncc3)CC2)cc1C	-2.9	6.1	-5.2	3.2	-1.9
CCOC(=O)c1cc(C#N)c(SCC(=O)O)[nH]c1=O	-1.6	-1.8	31.8*	2.5	-2.2
Cc1ccc(S(=O)(=O)c2nnn3c2nc(N2CCOCC2)c2ccccc23)c(C)c1	-0.1	1.7	2.5	27.1*	5.6
COc1ccc(NC(=O)c2cccc(NC(=O)c3ccccc3)c2)cc1	1.6	-8.9	3.1	-4.4	-8.4
CC(=O)Nc1nnc(SCC(=O)Nc2nc(C)cs2)s1	2.9	-0.1	4.5	-4.2	2.4
O=C(c1ccccc1F)N1CCN(Cc2nc3sc4c(c3c(=O)[nH]2)CCCC4)CC1	-2.9	0.0	1.4	27.2*	-0.1
O=C(CCN1C(=O)/C(=C\C=C\c2ccccc2)SC1=S)Nc1ccccc1C(=O)O	-14.1	-7.4	29.8*	-5.2	-1.5
CN(C)S(=O)(=O)c1ccc(Cl)c(NC(=O)CN2CCCC2)c1	-1.5	-3.4	3.4	-4.7	-7.5
O=C(NCCN1CCOCC1)c1ccc(/C=C2\Sc3ccccc3N(Cc3ccccc3F)C2=O)cc1	-5.5	-2.8	32.5*	5.2	-236.1
Cc1ccn2cc(CNS(=O)(=O)c3ccc4ccccc4c3)nc2c1	-1.8	1.5	4.0	10.2	8.5
O=C(CSc1nnc(-c2ccco2)o1)N1CCCCC1	-2.2	-0.2	3.9	-0.9	3.9
C[C@@H](NC(=O)C(=O)c1c[nH]c2ccccc12)c1ccccc1	3.8	-2.9	0.8	4.6	-2.9
Oc1ccc(/C=N/Nc2ncnc3c2ncn3Cc2ccccc2)cc1O	4.3	-3.9	30.4*	10.8	17.0
O=C1CC(=C2c3ccccc3-c3ccccc32)C(=O)N1CCN1CCN(c2cccc(Cl)c2)CC1	-1.7	2.6	26.4*	-9.0	-2.1
CC1(C)Cc2c(C#N)c(N3CCN(C(=O)c4ccco4)CC3)nc(-c3ccco3)c2CS1	-7.2	1.8	31.9*	3.8	-3.6
Cc1ccc(C)c(OCc2nc3ccc(S(=O)(=O)Nc4c(C)n(C)n(-c5ccccc5)c4=O)cc3[nH]2)c1	0.7	-0.7	-0.9	-6.8	11.7
Cn1c(=O)oc2cc(S(=O)(=O)NC3CCN(Cc4ccccc4)CC3)ccc21	-3.2	-2.2	3.1	-7.9	37.1*
SMILES	PAD4 FP inh	Fam108B counter	pPAFAH FP inh	PME-1 inh	GSTO1 inh
Cc1cc([N+](=O)[O-])nn1Cc1ccc(C(=O)N/N=C/c2ccc(O)cc2O)cc1	-10.6	11.0	28.6*	18.5	-0.9
CC(=O)n1cc(N(C(=O)CCl)c2ccccc2)c2ccccc21	12.8	-4.0	8.0	1.0	76.9*
CC(=O)Nc1nonc1NC(C)=O	-1.1	1.0	2.7	3.3	-2.8
Cc1cc(-c2csc(NC(=O)c3ccc(=O)[nH]c3)n2)c(C)n1Cc1ccccc1	-7.4	11.3	31.3*	16.2	-14.8
CC(Cl)C(=O)c1c[nH]c2ccccc12 (centres undefined)	3.8	0.2	5.5	0.4	36.5*
COC(=O)c1ccc(CSCc2ccc(C#N)cc2)cc1	-1.2	-0.8	5.4	0.7	5.1
Cc1cccc(-n2c(-c3ccncc3)n[nH]c2=S)c1C	1.3	-1.4	29.6*	-0.1	0.3
CCCOc1ccc(C(=O)O/N=C(\CC)c2ccc(C)cc2)cc1	-0.5	-3.0	20.4	-6.5	5.1
CCC(=O)NC(C)c1cc(Cl)c2cccnc2c1O (centres undefined)	3.5	/	1.2	-5.7	/
O=C(N/N=C\c1ccc([N+](=O)[O-])s1)c1cncc(Br)c1	3.3	9.7	23.2	5.4	43.1*
Cc1csc(NC(=O)c2cc(-c3ccco3)nc3ccccc23)n1	-4.5	4.1	25.2*	1.6	10.0
Cc1cc(C(=O)NCC(=O)OCC(=O)N(C(C)C)C(C)C)ccc1[N+](=O)[O-]	2.5	-4.5	1.3	0.1	0.7
CC1(C2(O)CC(c3ccccc3)ON2)CCCCC1 (centres undefined)	4.4	-1.6	6.3	-3.5	5.2
CSc1ccccc1C(=O)OCC(=O)Nc1cccnc1Cl	1.4	/	0.6	/	/
COCCNc1ncnc2c1[nH]c1ccccc12	2.0	3.9	28.1*	4.4	-1.5
O=C(Nc1nc(-c2ccccc2)cs1)c1ccc(=O)[nH]c1	-2.1	-7.1	-1.9	-7.5	-0.3
O=C(CN(c1ccc([N+](=O)[O-])cc1)S(=O)(=O)c1ccccc1)N1CCCCC1	1.6	4.5	3.7	6.2	-0.3
CN(C)c1ccc(NC(=O)c2ccc(COc3cccc(Cl)c3)o2)cc1	-6.4	6.5	26.7*	12.9	-2.1
O=C(Cc1cccc2ccccc12)Nc1c(F)cccc1F	1.5	1.5	0.4	5.4	-3.6
Cc1noc(C)c1C(=O)Nc1ccccc1N1CCOCC1	-2.8	/	-0.2	4.9	/
C/C=C/C=C/C(=O)N1CC[C@]23c4ccccc4N[C@H]4N(C)c5cccc6c5[C@]42CCN([C@H]6C2OC2(C)C)[C@H]13 (some centres undefined)	4.5	4.4	0.5	0.3	37.4*
CC(C)(CNC(=O)c1ccccc1NS(C)(=O)=O)N1CCCCC1	-5.3	0.0	-0.8	4.0	-0.7
Cc1cccc(-c2n[nH]c(=S)n2/N=C/C=C/c2ccco2)c1	1.2	3.9	26.4*	-4.7	-4.3
COCCn1c(N)c(C#N)c2nc3ccccc3nc21	-5.8	1.5	3.6	-1.1	27.1
S=c1[nH]nc(CSCc2ccccc2Cl)n1-c1ccccc1	-2.0	5.8	27.0*	-3.2	10.7
CCN(CC)C(=O)c1c[nH]c2ccc(S(=O)(=O)Nc3cc(C)cc(C)c3)cc2c1=O	1.5	-1.0	28.7*	-6.3	2.4

Compound activity as filed in PubChem.
